Some test systems named below: RPMI-8226 leukemia; OVCAR-8 ovarian; OVCAR-5 ovarian; OVCAR-4 ovarian; IGROV1 ovarian; OVCAR-3 ovarian; HS 578T breast; NCI/ADR-RES ovarian; SK-OV-3 ovarian.
What all share (test): NCI-60 one-dose screen, 48 h (100 = growth as untreated, 0 = no growth, -100 = all killed)
What all share (conditions): 10 µM

The panel holds about 83,000 compounds, 20% with a hit somewhere; the sample as a whole holds those more often.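 Plates (96-well) were seeded with cells, treated with compound at one concentration, and incubated for 48 hours before percent growth was determined.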 Values without a mark were called inactive. Active and inactive are the calls of the source. The calls were made as follows: active = growth percent below 10; inactive = the rest.

Turning to `O=C(Nc1ccccc1)Nc1nc2ccccc2s1`, the growth in the experiment on RPMI-8226 leukemia is 78.3%; in the experiment on OVCAR-8 ovarian, 90.2%; in the experiment on OVCAR-5 ovarian, 92.4%; in the experiment with OVCAR-4 ovarian it was 78.2%; in the experiment on IGROV1 ovarian it was 54.8%; in the experiment on OVCAR-3 ovarian, 110%. Moreover, the growth is 86.9% in the experiment with HS 578T breast and 91.8% in the experiment with NCI/ADR-RES ovarian.

`O=C1NC(=NC23CC4CC(CC(C4)C2)C3)N/C1=C\c1ccc2ncoc2c1`: the growth in the experiment on RPMI-8226 leukemia was -4.5% (active); in the experiment with OVCAR-8 ovarian it was 13.4%; in the experiment with OVCAR-5 ovarian it was -14.4% (active); in the experiment on OVCAR-4 ovarian it was 13.4%; in the experiment with IGROV1 ovarian, 3.59% (active); in the experiment with OVCAR-3 ovarian, 24.1%. In addition, the values for the growth in the experiment with HS 578T breast and with NCI/ADR-RES ovarian were -0.689% (active) and 4.58% (active), respectively.

`CN1CCCN(Cc2ccc(C(=O)Nc3cccc(Nc4ccc5cc(O)ccc5n4)c3)cc2C(F)(F)F)CC1`: the growth with RPMI-8226 leukemia was -20.5% (active); in the experiment with OVCAR-8 ovarian, 101%; in the experiment with OVCAR-5 ovarian it was 131%; in the experiment on OVCAR-4 ovarian, 77.2%; with SK-OV-3 ovarian it was 116%; with IGROV1 ovarian, 88.6%. Further, the growth is 76.9% with OVCAR-3 ovarian, 61.9% in the experiment on HS 578T breast and 90.7% in the experiment on NCI/ADR-RES ovarian.

Consider `O=C(Nc1ccc(F)c(Cl)c1)c1cc(-c2ccc(F)cc2F)ccc1O`, for which the growth in the experiment with RPMI-8226 leukemia is -28.6% (active); in the experiment on OVCAR-8 ovarian it was 6.82% (active); in the experiment on OVCAR-5 ovarian, 0.459% (active); with OVCAR-4 ovarian, 12.9%; in the experiment on SK-OV-3 ovarian, -5.38% (active); in the experiment on IGROV1 ovarian, 16.4%. The figures for the growth with OVCAR-3 ovarian, with HS 578T breast and in the experiment with NCI/ADR-RES ovarian were 9.88% (active), -3% (active) and -15.1% (active), respectively.

`CONC[C@]1(C)C=C2C(=O)[C@](C)(O)C3(CC3)C(C)=C2[C@H]1O`: the growth is 54.3% with RPMI-8226 leukemia; -6.95% (active) with OVCAR-8 ovarian; -44.2% (active) in the experiment on OVCAR-5 ovarian; -17.4% (active) with OVCAR-4 ovarian; -14.4% (active) in the experiment with SK-OV-3 ovarian; -15.4% (active) in the experiment on IGROV1 ovarian. The growth is -20.4% (active) in the experiment on OVCAR-3 ovarian, -12.4% (active) in the experiment with HS 578T breast and -58.3% (active) with NCI/ADR-RES ovarian.

Regarding `CCCCCCCCCCCCCCCCCCCC(=O)NCCc1c[nH]c2ccc(O)cc12`, the growth in the experiment on RPMI-8226 leukemia is 28.2%; in the experiment on OVCAR-8 ovarian, 102%; in the experiment on OVCAR-5 ovarian it was 111%; in the experiment on OVCAR-4 ovarian, 98%; in the experiment with IGROV1 ovarian, 93.6%; in the experiment on OVCAR-3 ovarian it was 87.4%. Moreover, the figures for the growth in the experiment with HS 578T breast and in the experiment with NCI/ADR-RES ovarian were 112% and 96.2%, respectively.

Consider `O=C1NC(=NC23CC4CC(CC(C4)C2)C3)N/C1=C\c1ccc2ncccc2n1`, for which the growth was -23.3% (active) in the experiment with RPMI-8226 leukemia; 2.33% (active) in the experiment on OVCAR-8 ovarian; -40.4% (active) in the experiment on OVCAR-5 ovarian; -24.7% (active) in the experiment with OVCAR-4 ovarian; -10.5% (active) with SK-OV-3 ovarian; -6.63% (active) with IGROV1 ovarian. For the same compound, the growth in the experiment on OVCAR-3 ovarian is -22.3% (active); in the experiment on NCI/ADR-RES ovarian, -21% (active).

Consider `O=C1Nc2cc(-c3ccc(NC(=O)c4cccs4)cc3)ccc2/C1=C/c1ccc[nH]1`, for which the growth with RPMI-8226 leukemia is 52.4%; in the experiment on OVCAR-8 ovarian it was 63.4%; in the experiment on OVCAR-5 ovarian, 89.7%; in the experiment on OVCAR-4 ovarian it was 50.4%; in the experiment with SK-OV-3 ovarian, 108%; with IGROV1 ovarian, 97.8%. The growth in the experiment on OVCAR-3 ovarian was 69.6%; in the experiment with HS 578T breast, 73.3%; in the experiment on NCI/ADR-RES ovarian, 62.1%.

As for `COc1ccc(C(=O)Nc2ccc(-c3ccc4c(c3)NC(=O)/C4=C\c3ccc[nH]3)cc2)cc1`, the growth in the experiment on RPMI-8226 leukemia was 65.5%; in the experiment on OVCAR-8 ovarian it was -22.3% (active); with OVCAR-5 ovarian, 51.8%; in the experiment on OVCAR-4 ovarian, -36.8% (active); with IGROV1 ovarian it was 65.9%; in the experiment on OVCAR-3 ovarian, 9.86% (active). Besides, the growth in the experiment with HS 578T breast was -0.0796% (active).

Turning to `O=S(=O)(c1ccc(Cl)cc1)c1nc(-c2ccccc2)oc1S(=O)(=O)c1ccc(Cl)cc1`, the growth is 36.3% with RPMI-8226 leukemia; 81.5% in the experiment on OVCAR-8 ovarian; 101% in the experiment with OVCAR-5 ovarian; 92.8% with OVCAR-4 ovarian; 94% in the experiment on SK-OV-3 ovarian; 91.7% in the experiment with IGROV1 ovarian. The figures for the growth in the experiment with OVCAR-3 ovarian, in the experiment with HS 578T breast and with NCI/ADR-RES ovarian were 89.1%, 87.4% and 81.2%, respectively.

As for `CC(=C(c1ccc(OCCCN(C)C)cc1)c1ccc(OCCCN(C)C)cc1)c1ccccc1`, the growth with RPMI-8226 leukemia was -54.4% (active); with OVCAR-8 ovarian it was -72.7% (active); in the experiment on OVCAR-5 ovarian, -98.5% (active); with OVCAR-4 ovarian, -96.9% (active); with SK-OV-3 ovarian it was -90.3% (active); with IGROV1 ovarian, -95% (active). Besides, the growth is -93.6% (active) with OVCAR-3 ovarian and -98.1% (active) in the experiment on NCI/ADR-RES ovarian.

On to `c1ccc(C(=C(c2ccc(OCCN3CCCCC3)cc2)c2ccc(OCCN3CCCCC3)cc2)C2CCCC2)cc1`, for which the growth in the experiment on RPMI-8226 leukemia is -51.4% (active); with OVCAR-8 ovarian, -48.8% (active); in the experiment on OVCAR-5 ovarian, -22.5% (active); with OVCAR-4 ovarian, 1.48% (active); with IGROV1 ovarian, -85.8% (active); in the experiment with OVCAR-3 ovarian it was -92.9% (active). The results for the growth in the experiment with HS 578T breast and with NCI/ADR-RES ovarian were -9.63% (active) and 101%, respectively.

`Nc1n[nH]c2cccc(C#Cc3cccc(NC(=O)Nc4cc(C(F)(F)F)cc(C(F)(F)F)c4)c3)c12`: the growth is -16.3% (active) in the experiment on RPMI-8226 leukemia; -5.59% (active) in the experiment on OVCAR-8 ovarian; -46% (active) in the experiment with OVCAR-5 ovarian; -3.45% (active) in the experiment with OVCAR-4 ovarian; -28.9% (active) in the experiment on SK-OV-3 ovarian; -66% (active) in the experiment on IGROV1 ovarian. The figures for the growth in the experiment on OVCAR-3 ovarian, in the experiment with HS 578T breast and with NCI/ADR-RES ovarian were -20.4% (active), -20.5% (active) and -48.9% (active), respectively.

Turning to `O=C(N/N=C/c1ccc(B(O)O)o1)c1[nH]c2ccc(Br)cc2c1-c1ccccc1`, the growth in the experiment on RPMI-8226 leukemia is 28.2%; with OVCAR-8 ovarian it was 14.1%; with OVCAR-5 ovarian, 43.5%; in the experiment on OVCAR-4 ovarian, 56.1%; with SK-OV-3 ovarian it was 25.5%; in the experiment with IGROV1 ovarian, 51.8%. The growth was 14% in the experiment on OVCAR-3 ovarian, 0.269% (active) in the experiment with HS 578T breast and -34.6% (active) in the experiment with NCI/ADR-RES ovarian.

With `CC(=O)Nc1nc(-c2ccc(N3CCN(C)CC3)c(NS(=O)(=O)c3ccc(C(F)(F)F)cc3)c2)cs1`, the growth in the experiment with RPMI-8226 leukemia was -29.4% (active); in the experiment on OVCAR-8 ovarian it was 8.42% (active); in the experiment on OVCAR-5 ovarian it was 44.8%; in the experiment on OVCAR-4 ovarian, 43.3%; in the experiment on SK-OV-3 ovarian it was 77%; in the experiment on IGROV1 ovarian, 47.5%. For the same compound, the growth with OVCAR-3 ovarian was -3.33% (active); in the experiment with NCI/ADR-RES ovarian, -18.2% (active).

The values above are taken from PubChem BioAssay (NCI).
